Compounds with a hit are over-represented: about 1.9% of the library has one in this group of screens.
PfHsp40 yeast: rescue of yeast from PfHsp40 toxicity, primary screen, S. cerevisiae, ATP luminescence. 340,000 tested, 0.68% active. S. cerevisiae expressing PfHsp40, growth rescue. AID 504582, 2011. growth rescue, % at 12.5 µM; in the data active = growth rescue above about 28%, passing the limit was not always enough;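 note: yeast W303a lacking pdr1 and pdr3 grown in galactose medium; growth measured after three days at 30 °C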
SSB-PriA inh: inhibitors of Klebsiella pneumoniae PriA binding to SSB C-terminal tail, primary screen, biochemical, AlphaScreen. inhibition, % at 33 µM. PriA–SSB C-terminal tail interaction (Klebsiella pneumoniae). AlphaScreen SSBct-PriA binding, biotinylated peptide. 430,000 tested, 0.6% active; in the data active = inhibition mostly above about 37%, no sharp cut-off; inactive = mostly below about 20%
RecA splice inh: Mtb RecA intein splicing inhibitors, primary screen, biochemical, fluorescence, HTS | 290,000 tested, 0.75% active | cell-free RecA intein splicing | inhibition, % (no concentration beside the values) | Protein RecA (Mycobacterium tuberculosis (strain ATCC 25618 / H37Rv)), P9WHJ3; in the data active = inhibition above about 30%
Target sequence (P9WHJ3 whole entry, looked up, canonical isoform): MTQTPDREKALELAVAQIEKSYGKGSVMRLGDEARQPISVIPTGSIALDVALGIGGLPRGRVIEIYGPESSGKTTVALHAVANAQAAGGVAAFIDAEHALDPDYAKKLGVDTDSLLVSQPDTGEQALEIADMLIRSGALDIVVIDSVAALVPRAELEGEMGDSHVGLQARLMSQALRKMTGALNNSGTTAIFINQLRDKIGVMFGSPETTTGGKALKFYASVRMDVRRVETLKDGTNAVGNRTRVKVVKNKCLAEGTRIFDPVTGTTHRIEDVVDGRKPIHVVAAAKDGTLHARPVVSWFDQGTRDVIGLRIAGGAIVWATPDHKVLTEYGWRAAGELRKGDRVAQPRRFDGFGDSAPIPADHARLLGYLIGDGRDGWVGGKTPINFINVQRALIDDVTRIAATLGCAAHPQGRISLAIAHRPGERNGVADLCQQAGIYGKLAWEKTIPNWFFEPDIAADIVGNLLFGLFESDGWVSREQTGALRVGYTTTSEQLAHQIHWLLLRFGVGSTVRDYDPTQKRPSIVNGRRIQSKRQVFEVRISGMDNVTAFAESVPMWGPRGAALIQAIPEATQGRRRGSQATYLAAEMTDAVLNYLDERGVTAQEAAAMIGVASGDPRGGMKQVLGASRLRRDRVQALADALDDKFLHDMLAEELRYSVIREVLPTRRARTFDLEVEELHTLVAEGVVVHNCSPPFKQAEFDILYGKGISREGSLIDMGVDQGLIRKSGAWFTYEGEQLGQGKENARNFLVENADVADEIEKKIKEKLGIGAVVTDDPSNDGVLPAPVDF
PrPC surface inh: inhibitors of human cell surface prion protein PrPC, primary screen, cell-based, TR-FRET. 370,000 tested, 0.43% active. TR-FRET read-out. inhibition, % at 13.8 µM. Major prion protein (Homo sapiens), P04156. AID 720596, 2013; in the data active = inhibition above about 24%
PrP UTR inh: inhibition of PrP 5' UTR reporter expression. inhibition, % (test concentration not listed). AID 488862, 2010. 340,000 tested, 0.35% active. cell-based PrP 5' UTR mRNA reporter, plate reader; in the data active = inhibition above about 52%
BJeLR viability: MLPCN primary cell-based screen for lethality selective to Ras in HRASV12 cells; 300,000 tested, 0.17% active; BJeLR (HRASV12) viability, CellTiter-Glo ATP luminescence, 48 h; inhibition, % (concentration not given with the values); in the data active = inhibition above about 50%
Of the large screens only hits and unclear results are named; the others gave an inactive call; ! = a repeat was not active.

O=C(CC(=O)N=Nc1c(O)[nH]c2ccccc12)N=Nc1c(O)[nH]c2ccccc12	none (no result: PfHsp40 yeast, RecA splice inh, PrPC surface inh, PrP UTR inh, BJeLR viability)
COc1ccc(CCNc2nnc(Cc3ccc(F)cc3)c(=O)[nH]2)cc1OC	none (no result: PfHsp40 yeast, RecA splice inh, PrPC surface inh, PrP UTR inh, BJeLR viability)
N#CC(c1cccc(Cl)c1)c1ccc2c(C(F)(F)F)cc(C(F)(F)F)nc2n1 (stereo not drawn)	SSB-PriA inh 51, BJeLR viability 76
CCCN(Cc1cc2cccc(C)c2[nH]c1=O)C(=O)c1cccc(OC)c1	PfHsp40 yeast 72
N#Cc1c(=O)c2nc(NCCCO)ncc2n2c(=O)c3ccccc3[nH]c12	PfHsp40 yeast 83
COc1ccc(Nc2ccc(N3C(=O)CCC3=O)cc2[N+](=O)[O-])cn1	none
O=C(NCc1cccnc1)c1ccccc1F	none (no result: PfHsp40 yeast, RecA splice inh, PrPC surface inh, PrP UTR inh, BJeLR viability)
CCCN1CCCc2cc(CCNC(=O)c3ccccc3OCC)ccc21	SSB-PriA inh 74 (no result: PfHsp40 yeast, RecA splice inh, PrPC surface inh, PrP UTR inh, BJeLR viability)
Oc1[nH]c(N=C2N=c3ccccc3=N2)c2ccccc12	BJeLR viability 54
O=C(Cc1csc(Nc2cccc(Cl)c2)n1)Nc1ccc2c(c1)OCCO2	SSB-PriA inh 20 (no result: PfHsp40 yeast, RecA splice inh, PrPC surface inh, PrP UTR inh, BJeLR viability)
Cc1nccn1S(=O)(=O)c1cc([N+](=O)[O-])ccc1Cl	none
Cc1nc2c(Cl)cc(Cl)cc2[nH]1	PfHsp40 yeast 33
CS(=O)(=O)N(CC(=O)N1CCN(Cc2ccccc2)CC1)c1ccccc1F	SSB-PriA inh 52 (no result: RecA splice inh)
CCCN1CCCc2cc(CCNC(=O)COc3ccccc3C)ccc21	SSB-PriA inh 68 (no result: PfHsp40 yeast, RecA splice inh, PrPC surface inh, PrP UTR inh, BJeLR viability)
CCCCN1/C(=C/c2ccc3ccccc3[n+]2CC)Sc2ccccc21	PfHsp40 yeast 128 (no result: SSB-PriA inh, RecA splice inh, PrPC surface inh)
NNc1nc(-c2ccccc2)cc(-c2ccccc2O)n1	SSB-PriA inh 40 (no result: PrPC surface inh)
C/C=C/c1ccc(OCCOc2cc(C=O)ccc2OC)c(OC)c1	PfHsp40 yeast 39
Cn1nc(C(=O)Nc2nc(-c3ccccn3)cs2)c2ccccc2c1=O	SSB-PriA inh 43 (no result: RecA splice inh, BJeLR viability)
O=c1cc(O)c2ncccc2[nH]1	SSB-PriA inh 129 (no result: PfHsp40 yeast, RecA splice inh, PrPC surface inh, PrP UTR inh, BJeLR viability)
CCCc1ccc(S(=O)(=O)NCCc2ccc(N(C)C)cc2)cc1	none (no result: PfHsp40 yeast, RecA splice inh, PrPC surface inh, PrP UTR inh, BJeLR viability)
CCn1c2ccccc2c2cc(Nc3cc(C)nc4ncnn34)ccc21	PrP UTR inh 68
Cc1ccc(C(=O)O/N=C(\N)c2ccc(Br)cc2)cc1C	none
COc1ccc(CCC(=O)N2CCCSCC2CN(C)C)cc1 (stereo not drawn)	none (no result: PfHsp40 yeast, RecA splice inh, PrPC surface inh, PrP UTR inh, BJeLR viability)
Cc1oc(-c2ccc(Cl)cc2[N+](=O)[O-])cc1C(=O)Nc1cccc(F)c1	SSB-PriA inh 35 (no result: PfHsp40 yeast, RecA splice inh, PrPC surface inh, PrP UTR inh, BJeLR viability)
COc1ccc(Cl)cc1C(=O)NN=C1CCCC1	PfHsp40 yeast 82
COCCN1CCC(CNC(=O)CN2C(=O)c3ccccc3C2=O)CC1	none (no result: PfHsp40 yeast, RecA splice inh, PrPC surface inh, PrP UTR inh, BJeLR viability)
COc1ccc(N2C(=O)CC(SC(N)=NN=C(C)c3cccs3)C2=O)cc1 (stereo not drawn)	none (no result: PfHsp40 yeast, RecA splice inh, PrPC surface inh, PrP UTR inh, BJeLR viability)
CCCN1CCCc2cc(CCNS(=O)(=O)Cc3ccccc3Cl)ccc21	SSB-PriA inh 72 (no result: PfHsp40 yeast, RecA splice inh, PrPC surface inh, PrP UTR inh, BJeLR viability)
Cc1ccc(NC(=O)/C=C/c2ccc([N+](=O)[O-])s2)c(C)c1	none
COc1ccccc1C(c1c(O)cc(C)[nH]c1=O)c1c(O)cc(C)[nH]c1=O	none (no result: PfHsp40 yeast, RecA splice inh, PrPC surface inh, PrP UTR inh, BJeLR viability)
CC(C)N1CCN(c2ccc(OCC3COC(Cn4cncn4)(c4ccc(Cl)cc4Cl)O3)cc2)CC1 (stereo not drawn)	PfHsp40 yeast 226 (no result: RecA splice inh, BJeLR viability)
Clc1nc(-c2ccccn2)nc2ccccc12	none (no result: PfHsp40 yeast, RecA splice inh, PrPC surface inh, PrP UTR inh, BJeLR viability)
COc1ccccc1-n1ncc2c(C)nnc(SCC(=O)NCc3ccccc3Cl)c21	SSB-PriA inh 89! (no result: PfHsp40 yeast, RecA splice inh, PrPC surface inh, PrP UTR inh, BJeLR viability)
Cc1nc(N)nc(-c2ccccn2)n1	none (no result: PfHsp40 yeast, RecA splice inh, PrPC surface inh, PrP UTR inh, BJeLR viability)
c1ccc2c(-c3c[nH]c4ccccc34)c3ccccc3nc2c1	PfHsp40 yeast 37
COc1cc(C(c2c(C)[nH]n(-c3ccccc3)c2=O)c2c(C)[nH]n(-c3ccccc3)c2=O)cc(OC)c1OC	RecA splice inh 98
COc1cccc(CN2CCN(C(=O)CC(C)C)CC2)c1	PfHsp40 yeast 36
CCn1c(SCC(=O)Nc2nc(-c3ccc(C)cc3)cs2)nnc1-c1ccccc1	none
COc1cc(C=NNc2nc(-c3cccs3)c(NC(C)=O)s2)ccc1O	none (no result: PfHsp40 yeast, RecA splice inh, PrPC surface inh, PrP UTR inh, BJeLR viability)
CCC(C)C1C(C#N)=C(N)Oc2n[nH]c(C)c21 (stereo not drawn)	none
Cc1ccc(-c2csc3ncnc(N4CCN(S(=O)(=O)c5ccc(C#N)cc5)CC4)c23)cc1	none (no result: PfHsp40 yeast, SSB-PriA inh, RecA splice inh, PrP UTR inh, BJeLR viability)
CNC(=O)NC(=O)CSc1ccc(S(=O)(=O)N2CCOCC2)cn1	PfHsp40 yeast 33 (no result: RecA splice inh, BJeLR viability)

Compound activity as filed in PubChem.
